# Shown are actives, neighbours in structure and some others; about 3.2% of the full set was active somewhere.
# MEKK2mut PB1 HTS – signal of MEK5 binding to mutant human MEKK2 PB1 domain; 0.35% of 290,000 active; bead flow cytometry, Alexa488-MEK5 binding to MEKK2 mutant; percent response, % at 10 µM; in the data active = percent response above about 24%, passing the limit was not always enough
# MEKK2wt PB1 HTS – raises or lowers MEK5 binding to wildtype human MEKK2 PB1 domain; Q9Y2U5; binding response (% of control), % at 10 µM; AID 1531; 1.1% of 290,000 active; bead flow cytometry, Alexa488-MEK5 binding to MEKK2 WT; actives lie on both sides; in the data active = binding response below about 67% or above about 130%
# CendR NRP1 mod – NRP-1/CendR interaction modulation. O14786. FAM-RPARPAR peptide binding to NRP-1, fluorescence polarization. inhibition, % at 25 µM. 0.85% of 360,000 active;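 active = inhibition or corrected inhibition above about 18%, plus a signal ratio from 0.5 to 1.5, limit read from the data, passing the limit was not always enough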
# SKN-1 block – C. elegans SKN-1 inhibition; 0.49% of 360,000 active; AID 624304; C. elegans VP596 Pgst-4::GFP/RFP ratio, acrylamide-induced, 24 h; inhibition, % at 21.8 µM;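 active = interference check ratio from 0.5 to 1.5 plus GFP to RFP signal ratio inhibition reaching or exceeding a fixed threshold, cut at about 30% in these data, passing the limit was not always enough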
# MEKK3 PB1 HTS – raises or lowers MEK5 binding to the human MEKK3 PB1 domain; bead-based flow cytometry, Alexa488-MEK5 binding to MEKK3; actives lie on both sides; 0 = blocked by unlabeled MEK5, 100 = vehicle; binding response (% of control), % at 10 µM; Q99759; 1.4% of 290,000 active;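 active = binding response more than 3 SD above or below the average of its plate-row segment, actives on both sides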;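 also: Alexa488 bead fluorescence after subtracting the streptavidin-only scavenger bead signal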
# Target sequence (Q99759 whole entry, looked up, the tested form may be a part): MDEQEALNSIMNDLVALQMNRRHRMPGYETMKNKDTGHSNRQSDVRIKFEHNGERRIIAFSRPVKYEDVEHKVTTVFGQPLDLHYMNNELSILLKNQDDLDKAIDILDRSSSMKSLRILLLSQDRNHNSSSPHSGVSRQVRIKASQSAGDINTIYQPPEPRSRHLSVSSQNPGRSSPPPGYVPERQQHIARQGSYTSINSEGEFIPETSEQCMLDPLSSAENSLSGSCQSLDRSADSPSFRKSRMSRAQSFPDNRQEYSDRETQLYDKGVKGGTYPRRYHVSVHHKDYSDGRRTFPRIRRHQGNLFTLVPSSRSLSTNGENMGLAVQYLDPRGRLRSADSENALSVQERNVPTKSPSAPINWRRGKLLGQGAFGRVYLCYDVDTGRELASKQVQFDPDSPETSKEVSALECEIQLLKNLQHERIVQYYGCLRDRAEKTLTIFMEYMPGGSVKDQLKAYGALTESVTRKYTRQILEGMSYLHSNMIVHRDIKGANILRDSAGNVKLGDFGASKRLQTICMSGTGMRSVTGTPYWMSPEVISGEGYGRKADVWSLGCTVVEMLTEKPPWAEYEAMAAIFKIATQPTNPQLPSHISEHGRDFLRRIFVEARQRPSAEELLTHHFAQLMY
# * marks the source's active call; other numbers are inactive results; · = not tested or not shown.
SMILES,MEKK2mut PB1 HTS,MEKK2wt PB1 HTS,CendR NRP1 mod,SKN-1 block,MEKK3 PB1 HTS
COc1cc(C(=O)NCC(c2cccs2)N2CCOCC2)ccc1OCc1ccc(Cl)cc1 (stereo not drawn),·,·,0,-7,·
CCOC(=O)C1=C(C)Nc2nc3ccccc3n2C1c1ccc(O)cc1 (stereo not drawn),6,98,-10,-2,100
Cc1ccc(S(=O)(=O)N2CCN(c3nc(-c4cccs4)nc4ccccc34)CC2)cc1,·,·,-10,18,·
CN1CCN(C(=O)c2ccc(-c3ccc(F)c(F)c3)c3ccoc23)CC1,·,·,12,-3,·
Clc1ccc(OCc2noc(-c3ccsc3)n2)c(Cl)c1,-2,96,15,74*,98
COC(=O)c1c2c(nc3ccccc13)CCC2,4,118,6,41*,113
C=CC[n+]1ccc(/C=C2\C=Cc3cc(C)ccc3N2CC)c2ccccc21,17,131,13,38*,101
O=C(Nc1ccc(F)cc1)C(c1ccnc2ccccc12)N1CCN(C(=O)c2ccco2)CC1 (stereo not drawn),·,·,9,-14,·
CCOc1ccc(-c2cc(C(=O)Nc3cc(OC)c(OC)c(OC)c3)[nH]n2)c(C)c1,·,·,14,-2,·
Cc1onc(-c2ccc(Cl)cc2Cl)c1-c1csc(COc2ccccc2)n1,-13,96,27*,3,96
Cc1cc(C)nc(SCC(=O)N2CCCCC2)n1,14,-2.0*,10,-14,91
CC1(C(=O)NCCc2ccccc2)Cc2c(-c3ccc(C(N)=O)cc3)ccnc2O1 (stereo not drawn),·,·,21,7,·
CCC1CCCCN1CCCNC(=O)c1ccc2c(c1)N(Cc1ccc(F)cc1)C(=O)c1ccccc1S2=O (stereo not drawn),10,147*,10,-2,107
Cc1ccc(NC(=O)CN(C)C(=O)CSc2nnc(N)s2)cc1,·,·,-1,-1,·
Cc1cccc2nc(-c3cccnc3)c(NCCC(C)C)n12,2,-11*,0,10,95
O=c1cc(NCc2ccccc2)c2ccccc2o1,-2,95,-5,3,100
O=C(Nc1ccc2oc(-c3ccccc3)nc2c1)c1cccnc1,-8,95,3,39*,97
CC(C)C1C(c2ccccc2)N(C)C(c2ccccc2)CC1(O)c1ccccc1 (stereo not drawn),9,129,5,11,99
Cc1cc(OCC(=O)NCCCn2ccnc2)c2c(C)cc(=O)oc2c1,1,105,20*,-2,108
c1ccc(-c2ccc(-c3nc(-c4cccnc4)no3)cc2)cc1,-2,101,-1,43*,105
Cc1ccc(S(=O)(=O)N(C)C[C@H]2OCc3cn(nn3)CCCC(=O)N([C@H](C)CO)C[C@@H]2C)cc1,·,·,-12,1,·
Cc1cc2ccccc2n1CCNC(=O)C1CCCC1,·,·,15,38*,·
Fc1ccc(-c2cnn3c(-c4cccs4)ccnc23)cc1,-10,96,-42,29,99
COCC(=O)OC1CCn2c1nc1c2C(=O)C(C)=C(NC(C)=O)C1=O (stereo not drawn),·,·,45*,1,·
COc1ccc(NC(=O)CON=CC(=O)Nc2ccc(C)cc2)c(OC)c1,·,·,3,-4,·
SMILES,MEKK2mut PB1 HTS,MEKK2wt PB1 HTS,CendR NRP1 mod,SKN-1 block,MEKK3 PB1 HTS
CCc1nc(Nc2ccc(N3CCN(C(C)=O)CC3)cc2)c2oc3ccccc3c2n1,-1,101,3,9,94
O=C(NCc1ccc(F)cc1)C1CCN(S(=O)(=O)c2ccc(Br)s2)CC1,1,101,30*,-1,97
O=c1cc(-c2ccco2)nc(SCc2cccc(Cl)c2)[nH]1,-4,-8.0*,-22,9,99
Clc1cccc(CSc2ccc(-c3ccco3)nn2)c1,-2,107,-7,67*,124
OC[C@@H](O)[C@@H](O[C@H]1O[C@H](CO)[C@@H](O)[C@H](O)[C@H]1O)[C@H](O)[C@@H](O)CO,5,-4.0*,2,-14,81
O=C(Nc1ccnn1C1CCN(Cc2c[nH]c3ccccc23)CC1)c1ccccc1,21,135*,0,13,105
O=C(N/N=C/C1C(c2ccccc2)C1(Cl)Cl)c1cccc(Cl)c1 (stereo not drawn),12,103,25*,3,105
N#CCCn1cc(C(=O)Nc2ccc([N+](=O)[O-])cc2)c(-c2cccs2)n1,0,100,0,13,99
